Laboratory results from PubChem BioAssay (NCATS).
Inconclusive results are not listed. The source made the active and inactive calls. The call rests on the fitted dose curve; in most records, active means well fitted curve in the direction sought with a large enough effect; inconclusive means small, poorly fitted or top-dose-only effect, or another doubt; inactive means no such curve, though single readings can be large; an effect the other way counts as inactive or inconclusive.

Assays:
[1] = qHTS of pediatric cancer cell lines to identify multiple opportunities for drug repurposing: Primary screen for SJ-GBM2 cells (AID 1347091); further: potency means the concentration at half of the fitted maximal effect
Procedure, shortened: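 Eight- or eleven-point concentration series, 48 h treatment at 37 degrees C in growth media; readout CellTiter-Glo luminescence. Potency and efficacy were taken from the concentration-response curves.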

[2] = qHTS of pediatric cancer cell lines to identify multiple opportunities for drug repurposing: Primary screen for A673 cells (AID 1347092); further: nearly all actives have a fitted effect of over 45% in size; further: potency means the concentration at half of the fitted maximal effect
Procedure, shortened: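 Luminescence from CellTiter-Glo, taken after 15 min at room temperature, served as the proxy for metabolically active cells following 48 h treatment. Both potency and efficacy were taken from curves fitted to the titration data.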

[3] = qHTS of pediatric cancer cell lines to identify multiple opportunities for drug repurposing: Primary screen for BT-37 cells (AID 1347094); further: potency means the concentration at half of the fitted maximal effect
Procedure, shortened: (§1)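 ATP-based luminescence (CellTiter-Glo) quantifies viability after a 48-hour exposure. Compounds are dosed across 8 or 11 final concentrations; DMSO and 2.3 µM bortezomib serve as controls.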

[4] = qHTS of pediatric cancer cell lines to identify multiple opportunities for drug repurposing: Primary screen for NB-EBc1 cells (AID 1347095); further: potency means the concentration at half of the fitted maximal effect
Procedure, shortened: as §1

[5] = qHTS of pediatric cancer cell lines to identify multiple opportunities for drug repurposing: Primary screen for U-2 OS cells (AID 1347096); further: nearly all actives have a fitted effect of over 50% in size
Procedure, shortened: (§2)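 Cells (500-1,000/well) in growth media were settled 5 h at 37 degrees C, then given compounds for 48 h. Viability was read as CellTiter-Glo luminescence. Primary runs used MIPE at 11 points (0.78 nM-46 µM) and NPC at 8 points (0.59 nM-46 µM); follow-ups used 11 points.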

[6] = qHTS of pediatric cancer cell lines to identify multiple opportunities for drug repurposing: Primary screen for Saos-2 cells (AID 1347097); further: nearly all actives have a fitted effect of over 40% in size; further: potency means the concentration at half of the fitted maximal effect
Procedure, shortened: as §1

[7] = qHTS of pediatric cancer cell lines to identify multiple opportunities for drug repurposing: Primary screen for LAN-5 cells (AID 1347100); further: potency means the concentration at half of the fitted maximal effect
Procedure, shortened: as §2

[8] = qHTS of pediatric cancer cell lines to identify multiple opportunities for drug repurposing: Primary screen for BT-12 cells (AID 1347101); further: nearly all actives have a fitted effect of over 25% in size; further: potency means the concentration at half of the fitted maximal effect
Procedure, shortened: (§3)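 Cells (500-1,000/well) rested 5 h, then received compounds for 48 h; metabolically active cells were measured by CellTiter-Glo luminescence. Final concentrations spanned up to 46 µM (MIPE, 11-point) or 0.59 nM-46 µM (NPC, 8-point) in primary screens, 11-point in follow-ups.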

[9] = qHTS of pediatric cancer cell lines to identify multiple opportunities for drug repurposing: Primary screen for Rh18 cells (AID 1347102); further: nearly all actives have a fitted effect of over 65% in size; further: potency means the concentration at half of the fitted maximal effect
Procedure, shortened: as §2

[10] = qHTS of pediatric cancer cell lines to identify multiple opportunities for drug repurposing: Primary screen for OHS-50 cells (AID 1347103); further: nearly all actives have a fitted effect of over 40% in size; further: potency means the concentration at half of the fitted maximal effect
Procedure, shortened: as §3

[11] = qHTS of pediatric cancer cell lines to identify multiple opportunities for drug repurposing: Primary screen for RD cells (AID 1347104); further: nearly all actives have a fitted effect of over 55% in size; further: potency means the concentration at half of the fitted maximal effect
Procedure, shortened: as §1

[12] = qHTS of pediatric cancer cell lines to identify multiple opportunities for drug repurposing: Primary screen for MG 63 (6-TG R) cells (AID 1347105); further: nearly all actives have a fitted effect of over 50% in size; further: potency means the concentration at half of the fitted maximal effect
Procedure, shortened: as §1

[13] = qHTS of pediatric cancer cell lines to identify multiple opportunities for drug repurposing: Primary screen for control Hh wild type fibroblast cells (AID 1347106);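 further: series mostly up to about 46 µM; a drop in luminescence marks cytotoxicity and a rise apparent proliferation; nearly all actives have a fitted effect of over 55% in size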
Procedure, shortened: as §2

[14] = qHTS of pediatric cancer cell lines to identify multiple opportunities for drug repurposing: Primary screen for Rh30 cells (AID 1347107); further: nearly all actives have a fitted effect of over 75% in size; further: potency means the concentration at half of the fitted maximal effect
Procedure, shortened: as §2

[15] = qHTS of pediatric cancer cell lines to identify multiple opportunities for drug repurposing: Primary screen for NB1643 cells (AID 1347099); further: nearly all actives have a fitted effect of over 50% in size; further: potency means the concentration at half of the fitted maximal effect
Procedure, shortened: as §1

[16] = qHTS of pediatric cancer cell lines to identify multiple opportunities for drug repurposing: Primary screen for Rh41 cells (AID 1347108); further: nearly all actives have a fitted effect of over 70% in size; further: potency means the concentration at half of the fitted maximal effect
Procedure, shortened: as §1

[17] = qHTS of pediatric cancer cell lines to identify multiple opportunities for drug repurposing: Primary screen for SK-N-MC cells (AID 1347093); further: potency means the concentration at half of the fitted maximal effect
Procedure, shortened: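 Metabolically active cells were quantified by ATP-dependent luminescence (CellTiter-Glo, 15 min at room temperature) following 48 h treatment. Cells had been plated at 500-1,000 per well and settled for 5 h beforehand.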

[18] = qHTS of pediatric cancer cell lines to identify multiple opportunities for drug repurposing: Confirmatory screen for NB1643 cells (AID 1347109); further: potency means the concentration at half of the fitted maximal effect; nearly all actives have a fitted effect of over 45% in size
Procedure, shortened: as §2

[19] = qHTS of pediatric cancer cell lines to identify multiple opportunities for drug repurposing: Confirmatory screen for A673 cells (AID 1347110);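 further: potency means the concentration at half of the fitted maximal effect; cells exposed to compound for 48 h before the viability read; nearly all actives have a fitted effect of over 65% in size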
Procedure, shortened: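 qHTS titration format: primary MIPE 0.78 nM-46 µM (11 pts), NPC 0.59 nM-46 µM; confirmation 11 pts. 48 h, CTG luminescence.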

[20] = qHTS of pediatric cancer cell lines to identify multiple opportunities for drug repurposing: Primary screen for SK-N-SH cells (AID 1347098); further: nearly all actives have a fitted effect of over 65% in size; further: potency means the concentration at half of the fitted maximal effect
Procedure, shortened: as §3

| Compound | Potency [1] | Potency [2] | Potency [3] | Potency [4] | Potency [5] | Potency [6] | Potency [7] | Potency [8] | Potency [9] | Potency [10] | Potency [11] | Potency [12] | Potency [13] | Potency [14] | Potency [15] | Potency [16] | Potency [17] | Potency [18] | Potency [19] | Potency [20] |
| --- | --- | --- | --- | --- | --- | --- | --- | --- | --- | --- | --- | --- | --- | --- | --- | --- | --- | --- | --- | --- |
| CC[C@H]1OC(=O)[C@H](C)[C@@H](O[C@H]2C[C@@](C)(OC)[C@@H](O)[C@H](C)O2)[C@H](C)[C@@H](O[C@@H]2O[C@H](C)C[C@H](N(C)C)[C@@H]2O)[C@](C)(OC)C[C@@H](C)C(=O)[C@H](C)[C@@H](O)[C@]1(C)O | inactive | inactive | inactive | inactive | inactive | inactive | inactive | inactive | inactive | inactive | inactive | inactive | inactive | inactive |  |  |  |  |  |  |
| C[C@H](O)[C@@H]1C(=O)N2C(C(=O)O)=C(S[C@@H]3CN[C@H](CNS(N)(=O)=O)C3)[C@@H](C)[C@@H]12 | inactive | inactive | inactive | inactive | inactive | inactive | inactive | inactive | inactive | inactive | inactive | inactive | inactive | inactive | inactive | inactive |  |  |  |  |
| CS(=O)(=O)N1CCc2c(-c3cnc(N)nc3)nc(N3CCOCC3)nc21 | 209 nM (active) | 935 nM (active) |  | 235 nM (active) |  | 935 nM (active) | 332 nM (active) |  | 372 nM (active) | 54.4 nM (active) | 418 nM (active) | 118 nM (active) | inactive |  | 469 nM (active) | 833 nM (active) | 37.2 nM (active) | 1650 nM (active) | 4140 nM (active) |  |
| CCCCCCCCCCCC(CC1OC(=O)C1CCCCCC)OC(=O)C(CC(C)C)NC=O (stereo unspecified) | 9350 nM (active) | inactive | inactive | 18700 nM (active) | inactive | 14800 nM (active) | inactive | inactive | inactive |  | inactive | inactive | inactive | inactive |  | inactive |  |  |  |  |
| C=C1C(=O)O[C@H]2[C@@H]1CCC(C)=CCC[C@@]1(C)O[C@@H]21 | 8330 nM (active) | 7430 nM (active) |  | 5260 nM (active) |  | 3320 nM (active) | 7430 nM (active) | 21700 nM (active) | 23500 nM (active) | 4850 nM (active) | 18700 nM (active) | 9350 nM (active) | inactive | 18700 nM (active) | 8330 nM (active) |  | 7430 nM (active) |  |  | 24100 nM (active) |
| C#Cc1cccc(Nc2ncnc3cc(OCCOC)c(OCCO)cc23)c1 | 5260 nM (active) | 187 nM (active) | 6850 nM (active) | 5260 nM (active) |  | 5900 nM (active) | 264 nM (active) | 13700 nM (active) |  | 3850 nM (active) | 1660 nM (active) |  |  | inactive | 1870 nM (active) | 7430 nM (active) |  |  |  | 3830 nM (active) |
| COc1cc([C@@H]2c3cc4c(cc3[C@H](O)[C@H]3COC(=O)[C@@H]23)OCO4)cc(OC)c1OC | 66.2 nM (active) | 93.5 nM (active) |  | 20.9 nM (active) |  | 118 nM (active) | 83.3 nM (active) | 273 nM (active) |  | 172 nM (active) |  |  |  | inactive |  |  | 74.3 nM (active) |  | 928 nM (active) | inactive |
| COc1cc(OC)c(C=CS(=O)(=O)Cc2ccc(OC)c(NCC(=O)O)c2)c(OC)c1 | 166 nM (active) | 148 nM (active) |  | 187 nM (active) |  | 59 nM (active) | 148 nM (active) |  | inactive | 172 nM (active) |  | inactive |  | inactive |  |  | 93.5 nM (active) | 414 nM (active) | 369 nM (active) | 7640 nM (active) |
| COc1cc2c(cc1OC)[C@@H]1C(=O)c3ccc4c(c3O[C@@H]1CO2)C=CC(C)(C)O4 | 18700 nM (active) | 74.3 nM (active) |  | 10500 nM (active) |  | 13200 nM (active) | 18700 nM (active) | 27.3 nM (active) | inactive | 172 nM (active) |  |  |  |  |  |  | 148 nM (active) |  | 16500 nM (active) |  |
| CC[C@@]1([C@@H]2O[C@@H]([C@H]3O[C@@](O)(CO)[C@H](C)C[C@H]3C)C[C@H]2C)CC[C@H]([C@]2(C)CC[C@]3(C[C@H](O)[C@@H](C)[C@@H]([C@@H](C)[C@@H](OC)[C@H](C)C(=O)O)O3)O2)O1 | 288 nM (active) | 162 nM (active) | 150 nM (active) | 182 nM (active) |  | 6450 nM (active) | 129 nM (active) | 106 nM (active) |  | 188 nM (active) |  |  |  |  | 457 nM (active) | inactive |  |  | 1020 nM (active) | 10500 nM (active) |
| CCOC(=O)C1=C(C)NC(=S)NC1c1cccc(O)c1 (stereo unspecified) | 37.2 nM (active) | 46.9 nM (active) |  | 264 nM (active) | inactive |  | 187 nM (active) |  | inactive | 96.8 nM (active) |  |  | inactive | inactive | inactive |  | 264 nM (active) |  | 11700 nM (active) |  |
| CN1C(C(=O)Nc2ccccn2)=C(O)c2sc(Cl)cc2S1(=O)=O | inactive | 2960 nM (active) |  | 16600 nM (active) |  |  |  |  |  | inactive |  |  |  | inactive | 18700 nM (active) |  | 4690 nM (active) |  |  | 9610 nM (active) |
| C[C@H]1C[C@H]2[C@@H]3CCC4=CC(=O)C=C[C@]4(C)[C@@H]3C(=O)C[C@]2(C)[C@@]1(O)C(=O)CO | inactive | inactive | inactive | inactive | inactive |  | inactive | inactive |  |  | inactive | inactive | inactive | inactive | inactive | inactive |  |  |  | inactive |
| Cn1cc(-c2ccc3ncc(Cc4ccc5ncccc5c4)n3n2)cn1 | 9.3 nM (active) | inactive | inactive | inactive | inactive |  | inactive |  | inactive | inactive | inactive | inactive | inactive | inactive | inactive |  |  |  |  | inactive |
